Screens (PubChem)
HCV NS3h FP: HCV NS3 helicase inhibitors, primary screen, biochemical, fluorescence polarization, ChemBridge library. NS3h Cy5-dT15 DNA binding. inhibition, % at 100 µM. 16,000 compounds, 1.6% hits. AID 687043, 2013;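 active = inhibition above the average over every tested compound plus 3 SD, cut at about 40% in these data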
Cy5 interf NS3h: Cy5 fluorescence quenchers or enhancers, artefact control for HCV NS3 helicase inhibitor project, biochemical, ChemBridge library, Cy5 readout. Cy5-dT15 DNA with NS3h, fluorescence interference; actives lie on both sides; signal over control mean, under 1 quenches. fluorescence interference ratio at 100 µM. 16,000 compounds, 6% hits. AID 720488, 2013;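 active = compound fluorescence over control fluorescence at most 0.8, a quencher, or at least a set upper limit, an enhancer; inactive = ratio between 0.8 and the set upper limit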
* hit, by the source's call. Compounds with a hit are over-represented: about 6.8% of the library has one in this group of screens.

SMILES | HCV NS3h FP | Cy5 interf NS3h
O=C(N/N=C/c1ccccc1O)c1cncc(Br)c1 | 10.9 | 0.977
CC(=O)Nc1c(C)cc(C(C)(C)c2cc(C)c(NC(C)=O)c(C)c2)cc1C | 1.3 | 0.991
O=C(Nc1ccccc1)Nc1nnc(-c2ccccc2)s1 | 6.9 | 1.1
COC(=O)c1ccccc1NC(=O)c1cnn2c(C(F)(F)F)cc(-c3ccc(OC)c(OC)c3)nc12 | 11.5 | 0.682*
COc1ccc(C(=O)N2CCN(Cc3cc(OC)c(O)c(OC)c3)CC2)cc1OC | -8.5 | 1.1
COc1ccc(C(=O)NCCCNc2ccc([N+](=O)[O-])cc2Cl)cc1OC | 16.2 | 0.982
O=C(O)CN1C(=O)S/C(=C\c2ccc(O)cc2)C1=O | -1.7 | 1.03
O=C1ON=C(c2ccc(Cl)cc2)/C1=C/c1ccccc1Cl | 9.1 | 0.943
O=C1/C(=C/c2ccccc2[N+](=O)[O-])SC(=S)N1c1cccc(C(F)(F)F)c1 | -2.1 | 0.758*
Fc1ccc(Nc2nc(-c3ccncc3)nc3ccccc23)cc1F | -25.6 | 0.982
O=C1NC(=Nc2ccccc2)S/C1=C/c1ccc(O)cc1 | 8.2 | 1.28*
CC(C)(C)C1=NN(C(=O)c2ccc([N+](=O)[O-])cc2)C(O)(C(F)(F)F)C1 (stereo not drawn) | 15.0 | 0.672*
O=C1C=CC(=O)N1c1ccc(-c2cc(-c3ccccc3)nc(-c3ccc(N4C(=O)C=CC4=O)cc3)n2)cc1 | 7.2 | 1.07
CCOc1ccc(C(=O)Nc2ccc(N(CC)CC)cc2)cc1 | 3.7 | 1.04
Clc1ccc(N2CCN(c3ncnc4c3cnn4-c3ccccc3)CC2)cc1 | -3.9 | 1.05
C=CCN1C(=O)/C(=C/c2ccc(-c3ccc([N+](=O)[O-])cc3C)o2)SC1=S | 2.7 | 1.06
O=C(NCCO)C1COc2ccccc2O1 (stereo not drawn) | 0.7 | 0.942
Cc1ccc(C(=O)Nc2ccccc2C(=O)NCCO)cc1 | 1.8 | 1.01
Cc1ccc2nsnc2c1NC(=O)c1ccccc1I | 9.7 | 1.11
O=C(Nc1c(C(=O)N2CCCCCC2)cnn1-c1ccccc1)c1cccc(F)c1 | 30.7 | 1.27*
COc1cc(C2CC3CC2C(C)C3(C)C)ccc1O (stereo not drawn) | 9.5 | 0.875
C=C(C)CN1CCN(c2c3c(c(C#N)c4nc5ccccc5n24)CCC3)CC1 | -2.8 | 1.1
Cc1cc(C)n2nc(-c3cccc(F)c3)cc2n1 | 7.2 | 0.934
CCOC(=O)c1c(NC(=O)c2cc3n(n2)C(C(F)(F)F)CC(c2ccco2)N3)sc(C)c1C (stereo not drawn) | 5.8 | 0.746*
CC(C)CC(=O)N1CCN(CCCc2ccccc2)CC1 | -3.5 | 1.01
SMILES | HCV NS3h FP | Cy5 interf NS3h
CCC(=O)N1CCN(c2ccc(C(=O)c3ccc(OC)c(Br)c3)cc2F)CC1 | 0.4 | 1.03
Cc1ccc(OC(=O)C23CC4CC(CC(C4)C2)C3)c(C)n1 | -2.3 | 0.831
COc1ccccc1N1CCN(C(=O)c2ccccc2Oc2ccccc2)CC1 | 10.0 | 0.996
COC(=O)CNC(=O)C1COc2ccccc2O1 (stereo not drawn) | 5.5 | 1.23*
COc1ccc(N(CC(=O)Nc2ccccc2Cl)S(C)(=O)=O)cc1 | 30.8 | 0.946
COc1cc(/C=C2/SC(=S)NC2=O)ccc1OS(=O)(=O)c1ccccc1[N+](=O)[O-] | 5.3 | 1.26*
CCc1ccc(N2CC(C(=O)Nc3cccc4ccccc34)CC2=O)cc1 (stereo not drawn) | 28.5 | 0.999
O=C1C2C3C=CC(CC3)C2C(=O)N1/N=C\c1ccc(I)o1 (stereo not drawn) | -1.9 | 1.02
COc1ccc(C2=C/C(=C/c3ccc([N+](=O)[O-])cc3)C(=O)O2)c(OC)c1 | 8.7 | 0.668*
O=c1c(-c2ccc(Cl)cc2)c(C(F)(F)F)oc2cc(O)ccc12 | 15.5 | 1.03
CCc1cc(=O)oc2cc(C)cc(OCC(=O)c3ccccc3)c12 | -3.6 | 1.32*
COc1cc(C2CC(C(F)(F)F)n3ncc(C(=O)N4CCN(Cc5ccccc5)CC4)c3N2)cc(OC)c1OC (stereo not drawn) | 5.2 | 1.03
C=CCOC(=O)C1=C(C)NC(C)=C(C(=O)OCC=C)C1c1ccc(OC)c(OC)c1 | 26.9 | 0.8*
Cc1ccsc1/C=C1\SC(=N)N(c2ccc3c(c2)OCO3)C1=O | 48.9* | 1.47*
O=C1NC(=O)N(Cc2ccccc2)C(=O)/C1=C/c1cccs1 | 24.9 | 0.832
Cc1ccc(C(=O)NC(NC(=S)Nc2cccc3ccccc23)C(Cl)(Cl)Cl)cc1 (stereo not drawn) | 5.0 | 0.712*
O=S(=O)(Nc1ccc2oc(-c3cc(Br)ccc3Cl)nc2c1)c1ccccc1 | 7.9 | 1
O=C(Nc1ccc2nn(-c3ccccc3)nc2c1)C(Cl)(Cl)Cl | 2.2 | 0.689*
O=C(c1ccccc1Br)N1N=C(c2ccccc2)CC1(O)C(F)(F)F (stereo not drawn) | 4.8 | 0.794*
O=C(NCc1ccc(Cl)cc1)c1cnn2c(C(F)(F)F)cc(-c3ccco3)nc12 | 11.5 | 0.589*
Cc1ccc(-n2nc3ccc(NC(=O)c4ccco4)cc3n2)cc1 | 14.1 | 0.683*
CC(=O)NC(NC(=S)Nc1cccc(Cl)c1)C(Cl)(Cl)Cl (stereo not drawn) | 19.4 | 1.21*
O=C(O)/C=C/C(=O)Nc1ccc(S(=O)(=O)N2CCCCCC2)cc1 | 9.9 | 0.775*
O=C(NCc1ccccc1Cl)c1ccc(I)cc1 | 15.2 | 0.897
CC(C)OC(=O)COc1ccc2c(-c3ccccc3)cc(=O)oc2c1 | 11.5 | 1.03
SMILES | HCV NS3h FP | Cy5 interf NS3h
CCCC1=NN(c2ccc([N+](=O)[O-])cc2)C(=O)/C1=C\c1cc(OC)c(OC)c(OC)c1 | -3.8 | 0.951
O=C(O)c1ccc(OCC(O)Cn2cnc3ccccc32)cc1 (stereo not drawn) | -1.8 | 1.12
CN1C(=O)/C(=C2/C(=O)N(CC(N)=O)c3ccccc32)SC1=S | 2.9 | 0.878
CCCC(=O)Nc1c(C)ccc2nsnc12 | 6.3 | 0.981
Cc1cc(C)n2nc(-c3ccc(F)cc3)cc2n1 | 20.7 | 0.667*
COc1ccccc1OCCOc1c(I)cc(/C=C2/SC(=S)N(C)C2=O)cc1OC | 2.2 | 1.02
CCc1ccc(OCC(=O)Nc2ccc(C)cc2[N+](=O)[O-])cc1 | 2.6 | 1.07
CCC(=O)Nc1ccc(S(=O)(=O)N2CCCCCC2)cc1 | -8.6 | 0.737*
C=CCc1ccccc1OCCn1cc(/C=C2/SC(=S)NC2=O)c2ccccc21 | -3.0 | 1.09
CN(C)c1ccc(C(=S)N2CCOCC2)cc1Br | -6.1 | 1.04
O=C(Oc1ccc(S(=O)(=O)c2ccc(OC(=O)c3ccncc3)cc2)cc1)c1ccncc1 | -6.3 | 1.01
O=C1/C(=C/c2ccc(-c3ccc([N+](=O)[O-])cc3)o2)SC(=S)N1Cc1ccccc1 | -6.5 | 0.96
COc1ccc(C2NC(c3ccc(OC)cc3)C3CCCC2C3=O)cc1 (stereo not drawn) | 5.8 | 1.02
CN1C(=O)/C(=C\c2ccc(OCCOc3ccc(C(C)(C)C)cc3)cc2)SC1=S | 1.6 | 1.09
O=C(/C=C/c1ccc(/C=C/C(=O)c2cccc(N3C(=O)C=CC3=O)c2)cc1)c1cccc(N2C(=O)C=CC2=O)c1 | 16.4 | 0.999
COc1ccc(CC(=O)ONC(=O)c2ccc(Cl)cc2)cc1OC | 5.0 | 1.04
COc1ccccc1CN1CCN(S(C)(=O)=O)CC1 | 5.0 | 0.77*
COc1ccc(OC)c(C2NC(c3cc(OC)ccc3OC)C(C)C(O)(c3ccc(F)cc3)C2C)c1 (stereo not drawn) | -21.1 | 0.991
CC(C1CC1)N(Cc1ccccc1)C(=O)c1ccc(F)cc1 (stereo not drawn) | 9.6 | 0.594*
N#Cc1c(-c2ccco2)c2c([nH]c1=S)CCCC2 | 18.5 | 1.08
Cc1ccc(-c2ccc(/C=C3\SC(=S)NC3=O)o2)c([N+](=O)[O-])c1 | 20.0 | 0.886
N#CC1=C(N)C(C#N)(C#N)C(c2ccc(Cl)cc2Cl)C2CCCC=C12 (stereo not drawn) | 0.3 | 1.23*
CC(C)(C)C(=O)/C=C(N)\C=C\c1ccccc1 | 11.5 | 0.636*
CC(=O)Nc1ccc(N=Cc2ccc([N+](=O)[O-])s2)cc1 | 16.1 | 0.805
